Screens: PubChem BioAssay, National Center for Advancing Translational Sciences (NCATS)
Pf growth 96h: P. falciparum growth inhibition at 96 hour, primary screen for plastid delayed-death inhibitors | P. falciparum luciferase reporter growth, 96 h | Potency, µM (titrated, usually from 28.7 µM), usual class: inhibitors | 320,000 compounds, 6.9% hits | AID 504834
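Erythrocytes infected with luciferase-expressing P. falciparum were dispensed at 2% hematocrit and 0.05% parasitemia (final), then incubated with compounds 96 hours at 37 C in 5% CO2. Luminescence after detection reagent addition reported growth.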
Shiga toxin inh: inhibitors of Shiga toxin in Vero cells; Vero cells, Shiga toxin protein synthesis inhibition reporter; inhibition, % at 38.7 µM; 290,000 compounds, 9.2% hits; AID 2315; in the data active = inhibition mostly above about 28%, no sharp cut-off; inactive = mostly below about 43%
Marburg entry inh: inhibitors of Marburg virus binding or cell entry; 300,000 compounds, 1.8% hits; Potency, µM (series often up to 37.8 µM), hits mostly inhibitors; Marburg virus pseudotyped entry inhibition, cell reporter; AID 540276; calls by dose curve; tested in HEK293 cells
Pf growth 48h: P. falciparum growth inhibition at 48 hours (one generation); P. falciparum luciferase growth in erythrocytes, 48 h; Potency, µM (top dose mostly 28.7 µM), actives largely listed as inhibitors; 310,000 compounds, 5.9% hits
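Here the parasites carry a stable luciferase gene and grow inside erythrocytes in Albumax-based RPMI medium with compound for one erythrocytic cycle. Activity is scored as loss of luminescent signal.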
Cycloheximide cs: counter-screen for Shiga toxin inhibitors: cycloheximide protein synthesis inhibition. max response, %. 300,000 compounds, 12% hits. cell reporter, cycloheximide protein synthesis inhibition counterscreen; in the data active = max response mostly above about 13%, no sharp cut-off; inactive = mostly below about 14%; also: read at 38.3 µM for the half of the compounds with a filed dose
LASV entry inh: inhibitors of Lassa virus binding or cell entry; Lassa virus pseudotype entry inhibition, cell reporter; Potency, µM (top dose mostly 37.9 µM), most hits filed as inhibitors; 300,000 compounds, 1.2% hits; AID 540256; calls by dose curve; tested in HEK293 cells; also: nearly all actives have a fitted effect of over 50% in size
Of the large screens only hits and unclear results are named; the others gave an inactive call. Rows were chosen to be rich in hits. Some 19% of all compounds tested hit in one or more screens of this group. Unless noted, calls follow the shape of the dose curve; as a rule, active = well fitted inhibition curve with a large enough effect; inconclusive = small, poorly fitted or top-dose-only effect, or another doubt; inactive = no such curve, though single readings can be large or run the other way.

CC1=C2C[C@H]3[C@@H](CC=C4C[C@@H](O)CC[C@@]43C)[C@@H]2CC[C@]12O[C@@H]1C[C@H](C)CN[C@H]1C2C (some centres not stated)	none (no result: Pf growth 96h, Marburg entry inh, Pf growth 48h, LASV entry inh)
O=C(COC(=O)CSc1ccc(Cl)cc1)Nc1ccccc1	none (no result: Shiga toxin inh, Marburg entry inh, Cycloheximide cs, LASV entry inh)
COc1ccc(Cl)cc1NS(=O)(=O)c1cccc(C(=O)NCC(c2ccco2)N2CCCC2)c1 (configuration not stated)	Pf growth 96h inconclusive, LASV entry inh inconclusive (no result: Shiga toxin inh, Cycloheximide cs)
CN1C(=O)C2ON(c3ccccc3)C(c3cccs3)C2C1=O (configuration not stated)	Pf growth 96h 9.3µM, LASV entry inh inconclusive
CCOc1cc(/C=N/Nc2cccc(C(=O)O)c2)ccc1OC(=O)c1ccccc1	Shiga toxin inh 186, Marburg entry inh inconclusive, Cycloheximide cs 61, LASV entry inh inconclusive
CN(Cc1ccccc1)Cc1nc2c([nH]1)c(=O)[nH]c(=O)n2C	Pf growth 96h 10.4µM
CS(=O)(=O)c1ccc(Cl)c(NC(=O)C2CC(=O)N(c3ccc4c(c3)OCCO4)C2)c1 (configuration not stated)	none
CN(C)c1ccc(/C=N/N2C(=O)c3ccccc3C2=O)cc1	Shiga toxin inh 76, Cycloheximide cs 55 (no result: Marburg entry inh, LASV entry inh)
N/C(=N\OC(=O)CCc1ccccc1)c1ccc(Br)cc1	Shiga toxin inh 71, Cycloheximide cs 38
O=C(C1=C[C@H](c2coc3ccccc3c2=O)C[C@H](OCc2ccc(CO)cc2)O1)N1CCN(Cc2ccc3c(c2)OCO3)CC1	Pf growth 96h 1.31µM, Pf growth 48h 1.47µM (no result: Marburg entry inh, LASV entry inh)
Cc1nc(C)n(CC(=O)N2CCCC(C(=O)c3cccc4ccccc34)C2)n1 (configuration not stated)	Pf growth 96h inconclusive, Cycloheximide cs 14
CCOC(=O)/C(C#N)=C/Nc1ccccc1NS(=O)(=O)c1cccc(C(C)=O)c1	Pf growth 96h inconclusive, Marburg entry inh inconclusive, Pf growth 48h inconclusive
COc1ccc2cc(C3OCCO3)c(Cl)nc2c1	Shiga toxin inh 128.1, Cycloheximide cs 60.1
CCOC(=O)C1(Cc2cccc(OC)c2)CCCN(C(=O)CSC)C1 (configuration not stated)	Marburg entry inh inconclusive (no result: Pf growth 96h, Shiga toxin inh, Pf growth 48h, Cycloheximide cs)
COc1ccccc1CNC(=O)CN1C(=O)NC2(CCCC2)C1=O	none (no result: Shiga toxin inh, Marburg entry inh, Cycloheximide cs, LASV entry inh)
c1cncc(CNc2ccc3c(c2)OCO3)c1	Marburg entry inh inconclusive (no result: Pf growth 48h)
Cn1c(=O)n(CC(N)=O)c(=O)c2c1nc(Br)n2Cc1ccccc1	Pf growth 96h 2.08µM (no result: Marburg entry inh, LASV entry inh)
Clc1cccc(CNCCc2c[nH]c3ccccc23)c1	Marburg entry inh inconclusive
O=C(Nc1nnc(C2CC2)s1)C1Cc2ccccc2CN1S(=O)(=O)c1cccs1 (configuration not stated)	Pf growth 96h inconclusive, Shiga toxin inh 74.7, Pf growth 48h inconclusive, Cycloheximide cs 17.2
S=c1[nH]ncn2c1cc1oc3ccccc3c12	LASV entry inh inconclusive
CCCCOc1cccc(C(=O)Nc2ccccc2N2CCCC2)c1	Pf growth 96h inconclusive, Pf growth 48h inconclusive
Cc1ccc(/C=C/C(=O)Nc2nccs2)o1	Shiga toxin inh 108, Marburg entry inh inconclusive, Cycloheximide cs 55, LASV entry inh inconclusive
COc1cccc(-c2cc(C(=O)O)[nH]n2)c1	none
O=C(c1ccc(N2CCN(C(=O)c3cccc(F)c3)CC2)cc1)c1cccc(F)c1	Pf growth 96h inconclusive, Pf growth 48h 13µM (no result: Marburg entry inh, LASV entry inh)
Cc1cc(OC(C)C(=O)NCc2cccnc2)c2c(C)c(Cc3ccccc3)c(=O)oc2c1 (configuration not stated)	Pf growth 96h inconclusive, Pf growth 48h inconclusive (no result: Marburg entry inh, LASV entry inh)
OC(CNCc1ccccc1)COc1ccccc1 (configuration not stated)	Pf growth 48h inconclusive (no result: Shiga toxin inh, Marburg entry inh, Cycloheximide cs, LASV entry inh)
Cc1nc2cc3sc(C)nc3cc2s1	Pf growth 96h inconclusive, Shiga toxin inh 73, Marburg entry inh inconclusive, Cycloheximide cs 33
CC(Oc1ccccc1Br)C(=O)N1CCc2ccccc21 (configuration not stated)	Shiga toxin inh 79, Cycloheximide cs 51
c1ccc2c(c1)nc(Nc1ccc3c(c1)OCO3)c1nnnn12	Shiga toxin inh 129.5, Pf growth 48h 10.4µM, Cycloheximide cs 39.1
Cc1ccc(C(=O)NC(=S)N2CCN(C)CC2)cc1	Shiga toxin inh 87.6, Cycloheximide cs 21.3 (no result: Pf growth 96h)
COc1ccc(C(=O)C2CCCN(C(=O)CCNC(C)=O)C2)cc1OC (configuration not stated)	Pf growth 96h inconclusive (no result: Marburg entry inh, LASV entry inh)
CC1CCCN(C(=O)CCc2ccccc2)C1 (configuration not stated)	Shiga toxin inh active, Cycloheximide cs 9.3
CN(c1cccc(NC(=O)c2ccc(C(C)(C)C)cc2)c1)S(C)(=O)=O	Marburg entry inh inconclusive, Cycloheximide cs 43, LASV entry inh inconclusive
O=C(CCNC(=O)c1ccccc1Cl)Nc1ccc(Br)c(C(F)(F)F)c1	none
Cc1ccc(CNC(=O)C2CC(c3cc(C(F)(F)F)cc(C(F)(F)F)c3)=NO2)o1 (configuration not stated)	none (no result: Marburg entry inh, LASV entry inh)
COc1cccc(CNC(=O)CN2c3cccc4cccc(c34)S2(=O)=O)c1	Marburg entry inh inconclusive (no result: Shiga toxin inh, Cycloheximide cs)
CCCN(C(=O)c1nc2nc(C)cc(C)n2n1)c1c(N)n(Cc2ccccc2)c(=O)[nH]c1=O	none (no result: Shiga toxin inh, Marburg entry inh, Cycloheximide cs, LASV entry inh)
Cc1cccn2c(=O)c3cc(C(=O)NCC4CCCO4)c(=N)n(CCN4CCOCC4)c3nc12 (configuration not stated)	none (no result: Pf growth 48h)
COc1cc(S(=O)(=O)N2CCCCC2)ccc1NC(=O)c1ccccc1Cl	Pf growth 48h 9.28µM
CCCC(NCC(=O)Nc1cc(S(=O)(=O)N2CCOCC2)ccc1OC)c1ccccc1 (configuration not stated)	Pf growth 96h 11.7µM, Marburg entry inh inconclusive, Pf growth 48h 11.7µM, LASV entry inh inconclusive (no result: Shiga toxin inh, Cycloheximide cs)
Cc1cc2oc(=O)cc(CN3CCCCC3C)c2cc1C (configuration not stated)	Pf growth 96h 9.3µM, Pf growth 48h 10µM
O=C(c1cccc(F)c1)N1CCN(S(=O)(=O)c2ccccc2)CC1	none (no result: Pf growth 96h, Pf growth 48h)
Cc1cnc(NC(=O)/C=C/c2ccc(Br)o2)s1	Shiga toxin inh 81, Marburg entry inh inconclusive, Cycloheximide cs 16
COc1cc(C)ccc1OCc1cc(C(=O)NCCN2CCOCC2)no1	Shiga toxin inh 76, Cycloheximide cs 67, LASV entry inh inconclusive
O=C1NCC2=C1C(c1ccc(Br)cc1)Nc1ccccc1N2 (configuration not stated)	Shiga toxin inh 77, Cycloheximide cs 22
CCCn1c(SCC(=O)Nc2cccc(NC(C)=O)c2)nnc1C(C)C	Pf growth 96h 4.1µM, Marburg entry inh inconclusive
C#CCOCCOCCOCCNc1nc(N2CCN(C(=O)[C@H]([C@@H](C)O)n3cc(CCCCN)nn3)CC2)nc(N2CCN(C(=O)[C@H]([C@@H](C)CC)n3cc(CCCN=C(N)N)nn3)CC2)n1	Pf growth 96h 4.7µM, Pf growth 48h inconclusive
COCCn1c(C)cc(C2=NNC(=Nc3ccc(OC)cc3)SC2)c1C	Pf growth 96h 3.7µM, Marburg entry inh inconclusive, Pf growth 48h 13µM
N#C/C(=C\c1ccc(OCc2ccc(Cl)cc2)cc1)C(=O)Nc1cccc(C(=O)O)c1	Shiga toxin inh 34, Cycloheximide cs 18, LASV entry inh inconclusive
O=C(Cc1ccccc1)Nc1nc(=O)c2ccccc2s1	none
CC(=O)Nc1ccc(S(=O)(=O)N(C)c2ccccc2)cc1	Pf growth 96h inconclusive, Marburg entry inh inconclusive (no result: Pf growth 48h)
